Screening data: PubChem BioAssay, National Center for Advancing Translational Sciences (NCATS)
Rango complex inh: qHTS Assay for Inhibitors of Rango (Ran-regulated importin-beta cargo) - Importin beta complex formation; AID 540263, 2011; Potency, µM (titrated, usually from 92.2 µM), for the others: at the top dose inhibition of complex formation; Importin subunit beta-1 (Homo sapiens), Q14974; 340,000 compounds, 0.031% hits; Rango CFP/YFP FRET sensor + importin beta, 45 min;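 further: 0% = DMSO wells and 100% = buffer wells lacking importin beta; nearly all actives have a fitted effect of over 15% in size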
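Inhibition scored from the CFP 486 nm/YFP 530 nm FRET ratio 45 min after adding 0.125 microM importin beta to 50 nM Rango biosensor preincubated 5 min with compound (room temperature, PBS with DTT, Tween-20, BSA). No-importin wells as positive control.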
Rango dissoc inh: qHTS Assay for Inhibitors of RanGTP induced Rango (Ran-regulated importin-beta cargo) - Importin beta complex dissociation. Potency, µM (highest dose often 46.1 µM), for the others: at the highest dose activity change, negative = inhibition. 340,000 compounds, 0.071% hits. Biochemical FRET Rango-importin beta, RanGTP-induced dissociation. Snurportin-1 (Homo sapiens) + GTP-binding nuclear protein Ran (Homo sapiens) + Importin …; further: % of control where 0% means no effect; nearly all actives have a fitted effect of over 45% in size
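Quantitative HTS using a FRET biosensor: 0.1 uM Rango, 0.25 uM importin beta, 0.6 uM Ran, 2 mM GTP, 0.2 uM RCC1 final, PBS with DTT, Tween-20 and BSA. Post-read taken 45 min after Ran addition.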
TDP1 inh: qHTS Assay for Inhibitors of Tyrosyl-DNA Phosphodiesterase (TDP1). recombinant TDP1, AlphaScreen DNA substrate cleavage. 350,000 compounds, 0.28% hits. Potency, µM (titrated, usually from 130 µM), for the others: at the highest dose activity change, negative = inhibition, hits mostly inhibitors; active means well fitted curve in the direction sought with a large enough effect; inconclusive means small, poorly fitted or top-dose-only effect, or another doubt; inactive means no such curve, though single readings can be large; an effect the other way counts as inactive or inconclusive; further: on the % scale 0 is the no-effect control and ±100 the full control effect; nearly all actives have a fitted effect of over 40% in size
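Steps: enzyme plus compound, 15 min RT; add biotin/phosphotyrosine-FITC oligonucleotide (15 nM final), react 5 min; add donor/acceptor beads (10 ug/ml final), 10 min; read AlphaScreen. Tdp1 at 1 nM final.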
PTAP TSG101 blk: qHTS Assay for Iinhibitors of HIV-1 Budding by Blocking the Interaction of PTAP/TSG101; Tumor susceptibility gene 101 protein (Homo sapiens), Q99816; Fluorescence polarization, FITC-PTAP peptide / Tsg101 binding; Potency, µM (top dose mostly 115 µM), for inactives: at the highest dose activity change, negative = inhibition, actives largely listed as inhibitors; 340,000 tested, under 10 active; AID 493005, 2010; active means well fitted inhibition curve with a large enough effect in the main read-out, with a control signal flat, not every such curve was filed as active; inconclusive means small, poorly fitted or top-dose-only effect, or effect the other way, or a change in a side signal; inactive means no such curve, though single readings can be large or run the other way; further: % of control where 0% means no effect
Target sequence (Q99816 whole entry, looked up): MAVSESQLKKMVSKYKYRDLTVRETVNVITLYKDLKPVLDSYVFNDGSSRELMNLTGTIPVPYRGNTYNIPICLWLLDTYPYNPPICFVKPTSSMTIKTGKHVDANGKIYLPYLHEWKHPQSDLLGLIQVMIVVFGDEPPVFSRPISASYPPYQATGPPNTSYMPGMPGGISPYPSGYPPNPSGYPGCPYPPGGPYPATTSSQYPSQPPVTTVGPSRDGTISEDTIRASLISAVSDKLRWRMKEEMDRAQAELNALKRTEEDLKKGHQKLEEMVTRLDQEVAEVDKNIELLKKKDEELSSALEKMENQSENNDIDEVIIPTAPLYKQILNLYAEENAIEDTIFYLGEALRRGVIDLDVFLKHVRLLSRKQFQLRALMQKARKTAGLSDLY
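Tsg101 binding domain (10 uM final) was mixed with compound and a FITC-labeled PTAP peptide (50 nM final) in HEPES pH 7.5 buffer with NaCl, Tween 20, EDTA and TCEP; fluorescence polarization was read after 20 min at r.t.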
ALOX12 inh: Primary qHTS assay for inhibitors of human arachidonate 12S-lipoxygenase (ALOX12): Round 2; purified 12hLO, xylenol orange hydroperoxide absorbance; 580,000 compounds, 1.1% hits; Polyunsaturated fatty acid lipoxygenase ALOX12 (Homo sapiens), P18054; Potency, µM (top dose mostly 108 µM), without a hit: top-dose activity change, negative = inhibition, usual class: inhibitors; active means well fitted curve in the direction sought with a large enough effect; inconclusive means small, poorly fitted or top-dose-only effect, or another doubt; inactive means no such curve, though single readings can be large; an effect the other way counts as inactive or inconclusive; further: on the % scale 0 is the no-effect control and ±100 the full control effect
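Purified human 12hLO at 150 nM in 25 mM Hepes, 0.01% Triton X-100, pH 7.0, preincubated 15 min at room temperature with compound. Reaction started with 40 uM arachidonic acid, 30 min at room temperature. Hydroperoxide measured by Fe-xylenol orange, 573/405 nm absorbance ratio.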
ClpP mod: qHTS Assay for Activators of ClpP. ATP-dependent Clp protease proteolytic subunit (Bacillus subtilis (strain 168)), P80244. purified B. subtilis ClpP, FRET peptide cleavage, 20 min. Potency, µM (series often up to 57.5 µM), for inactives: at the highest dose activity change, negative = active. 340,000 compounds, 1.9% hits; active means well fitted falling curve with a large enough effect; inconclusive means small, poorly fitted or top-dose-only effect; inactive means no such curve, though single readings can be large or run the other way; further: the source files actives as falling curves though it sought activators and does not explain the sign; nearly all actives have a fitted effect of over 65% in size
Target sequence (P80244 whole entry, looked up): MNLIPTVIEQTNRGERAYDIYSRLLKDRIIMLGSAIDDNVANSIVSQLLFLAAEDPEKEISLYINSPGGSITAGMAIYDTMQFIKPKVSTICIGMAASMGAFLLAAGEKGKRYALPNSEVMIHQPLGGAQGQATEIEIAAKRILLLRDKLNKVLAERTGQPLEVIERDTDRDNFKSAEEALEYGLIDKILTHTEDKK
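ClpP 10 microg/mL final, pH 8 Tris/KCl buffer with BSA, glycerol, Tween-20; compound pinned in; FRET-FV substrate; RT 20 min; Ex320/Em430; ΔFRET vs ADEP 5.8 microM, DMSO, no enzyme.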
An asterisk follows results filed as active; i = inactive; ? = inconclusive; . = no result given; [ ] = dose if it differs, or a comment. Hits are enriched below; roughly 2.4% of the tested compounds scored in any of these assays. Unless noted, the call rests on the fitted dose curve. Potency means the concentration at half of the fitted maximal effect.

SMILES	Rango complex inh	Rango dissoc inh	TDP1 inh	PTAP TSG101 blk	ALOX12 inh	ClpP mod
CC1CCN(C(=O)CC2Sc3ncccc3N(C)C2=O)CC1 (configuration not stated)	.	.	.	.	43%	.
Cc1ccc(-c2cc(C(=O)Nc3nnc(C4CC4)s3)c3ccccc3n2)o1	.	.	.	.	7.9µM*	.
O=C(Nc1cccc(S(=O)(=O)N2CCCCC2)c1)c1ccccc1NS(=O)(=O)c1ccc(F)cc1	1%	23%	3%	0%	-9%	32µM*
Cc1cc(C)n(Cc2ccc(C(=O)N(Cc3nccn3C)C3CC3)cc2)n1	.	.	.	.	2%	.
CCn1c(C(=O)NCc2ccc(F)cc2)cc2oc3ccccc3c21	.	.	5%	.	-17%	4%
Cc1ccc(NC(=O)CN(C)S(=O)(=O)c2ccc3[nH]c(=O)oc3c2)c(C)c1	1%	-3%	2%	-2%	?	0%
CCS(=O)(=O)Nc1ccc(-c2ccc(NS(=O)(=O)CC)c(OC)c2)cc1OC	-2%	4%	4%	-6%	-13%	11µM*
O=C1CCC(C(=O)Nc2cccc(S(=O)(=O)Nc3ccccc3F)c2)=NN1	-1%	8%	1%	-2%	32µM*	.
CCc1nn2c(=O)cc(COc3cccc(NC(=O)c4ccco4)c3)nc2s1	1%	1%	50µM*	-12%	-1%	-1%
COc1ccc(C2c3c(n(C)c4ccccc34)C(=O)N2CC(=O)Nc2cc(Cl)ccc2C)cc1 (configuration not stated)	.	.	6%	.	-18%	?
COC(=O)c1cn(CC(=O)NC(C2CC2)C2CC2)c2ccccc12	.	.	.	.	-20%	.
CC(=O)c1ccc(OCC(O)CN2CCN(S(=O)(=O)c3c(C)cc(C)cc3C)CC2)cc1 (configuration not stated)	0%	5%	.	0%	?	20µM*
Cc1ccc(-n2nc(CO)c(C(=O)NCCCCc3ccccc3)n2)cc1C	.	.	5%	.	-12%	25µM*
COc1ccc2nc(N(Cc3cccnc3)C(C)=O)sc2c1	.	.	3%	.	7%	0%
CCOC(=O)N1CCN(c2ncnc3c2[nH]c2ccc(F)cc23)CC1	0%	19%	5%	-3%	-16%	?
COc1ccc2[nH]c(=O)c(CN(C)C(=O)C3CCCCC3)cc2c1	?	-2%	1%	0%	149%	28µM*
CCCn1c(NC(=O)CCc2nnc(-c3ccccc3)o2)nc2ccccc21	.	.	.	.	17%	.
S=c1[nH]nc(CCc2ccccc2)n1Cc1ccccc1	?	2%	6%	-7%	?	-1%
Cc1cccc(C)c1Nc1nnc(SC/C(O)=C(\C#N)c2nc3ccccc3[nH]2)s1	?	15µM*	10%	-1%	3%	-15%
Cc1cc(Cl)ccc1OCCCc1n[nH]c(=S)n1Cc1ccccc1	.	.	.	.	16µM*	.
O=C(/C=C/c1ccco1)NC(=S)Nc1ccc(Cl)cn1	-1%	5%	-7%	-4%	35µM*	-3%
COc1cccc(C2=Cc3ccc(F)cc3C(CC(C)=O)N2c2ccc(-c3cc(OC)c(OC)c(OC)c3)cc2)c1 (configuration not stated)	.	.	.	.	-18%	-12%
CN(C)c1ccc(-c2csc(C(O)(c3ccccc3)C(F)(F)F)n2)cc1 (configuration not stated)	.	.	.	.	18µM*	?
Cc1cc(N2C(=O)c3ccccc3C2=O)no1	.	.	0%	.	.	.
Cc1ccc(Cn2c(C3CCN(C(=O)c4ccc(C#N)cc4)CC3)n[nH]c2=O)cc1	.	.	.	.	6.3µM*	.
SMILES	Rango complex inh	Rango dissoc inh	TDP1 inh	PTAP TSG101 blk	ALOX12 inh	ClpP mod
CC1(C)Cc2c(c(-c3ccco3)nc3sc4c(NCC5CCCO5)ncnc4c23)CO1 (configuration not stated)	-1%	-4%	-2%	6%	?	16µM*
CCn1cc(S(=O)(=O)N2CCCC(C(=O)NCc3c(Cl)cnn3CC)C2)c(C)n1 (configuration not stated)	.	.	.	.	-3%	.
CCNC(=O)N(C1CC1)C1CCOC2(CCN(C(=O)c3ccc4nc[nH]c4c3)CC2)C1 (configuration not stated)	.	.	.	.	-1%	.
CO[C@H]1COCCN(c2nc3ccccc3o2)C1	.	.	.	.	10%[176 µM]	.
CCOc1ccc(N=Cc2c(C)[nH]n(-c3nc4ccccc4[nH]3)c2=O)cc1	5%	10%	50µM*	-3%	-11%	-2%
C/C(=N\NC(=S)Nc1cccc(C)c1)c1cc2ccccc2o1	?	-24%	10%	-3%	35µM*	.
O=C(O)c1ccc(NS(=O)(=O)c2cccc(C(=O)Nc3ccc(Br)cc3)c2)cc1	0%	8%	.	-4%	-22%	1%
CC1(C)CC(=O)C2=C(C1)N(c1cccc(F)c1)C(N)=C(C#N)C21C(=O)Nc2ccccc21 (configuration not stated)	.	.	.	.	-13%	.
Cc1cc(C)c(C#N)c(N2CCCC2)n1	-1%	12%	-8%	-7%	10%	3.5µM*
CC(C)C(=O)N/N=C/c1ccc(Br)cc1	.	.	.	.	-4%	.
CNc1sc(C(C)=O)cc1C	.	.	.	.	13µM*	.
COC(=O)C1=C(C)N(Cc2ccccc2)C(=O)N[C@H]1c1ccc(Br)cc1	0%	1%	5%	0%	11%	0%
Cc1cccc(NC(=O)COc2ccc(/C=C\c3[nH]c(=O)[nH]c(=O)c3[N+](=O)[O-])cc2)c1	5%	1%	0%	0%	40µM*	.
COc1cc(/C=C/C(=O)O)cc(S(=O)(=O)NCCCO)c1OC	1%	2%	-1%	-1%	17%	28µM*
CC(=O)Nc1ccc(S(=O)(=O)NC(CC(=O)NCCc2ccccc2)C(C)C)cc1 (configuration not stated)	2%	0%	6%	-6%	2%	0%
O=C(c1cnc2ccc(Cl)cc2c1Cl)N1CCOCC1	-1%	14%	-7%	-1%	?	0%
COc1cccc(N2CC(O)=C(c3nc4ccccc4c(=O)[nH]3)C2=N)c1	2%	-4%	12%	-4%	.	25µM*
CCc1ccc(OCC(=O)Nc2ccc(-c3nc4ccccc4o3)c(O)c2)cc1	0%	2%	1%	-5%	17%	-29%
